Screens deposited in PubChem BioAssay by National Center for Advancing Translational Sciences (NCATS).
DRD3 antagonist: antagonists of human D3 dopamine receptor | max response, negative = inhibition, % | 2.5% of 360,000 active | D3R cells, DiscoveRx beta-arrestin luminescence, antagonist mode; hits give low values | P35462; in the data active = max response below about -50%; inconclusive = no clear call, values can overlap the other calls
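Cells expressing the human receptor were seeded at 1500 cells/well, incubated overnight at 37 degrees C in 5% CO2, then exposed to library compounds with dopamine controls for 90 minutes at 37 degrees C before luminescent detection.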
TDP1 cell noCPT: qHTS for Inhibitors of human tyrosyl-DNA phosphodiesterase 1 (TDP1): qHTS in cells in absence of CPT; 15% of 420,000 active; DT40 Tdp1-/- hTDP1 cells, no CPT, ATP luminescence, 48 h; Potency, µM (titrated, usually from 46.2 µM), hits mostly inhibitors; AID 686978, 2013; note: nearly all actives have a fitted effect of over 55% in size
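Readout: luminescence from CellTiter-Glo after 30 min in the dark at RT. Cells: DT40 Tdp1-/- with stable hTDP1, 400/well. Exposure: compounds alone, ≥48 hr, 37 °C.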
ClpP mod: qHTS Assay for Activators of ClpP | ATP-dependent Clp protease proteolytic subunit (Bacillus subtilis (strain 168)), P80244 | purified B. subtilis ClpP, FRET peptide cleavage, 20 min | Potency, µM (top dose mostly 57.5 µM) | 1.9% of 340,000 active; active = well fitted falling curve with a large enough effect; inconclusive = small, poorly fitted or top-dose-only effect; inactive = no such curve, though single readings can be large or run the other way; note: the source files actives as falling curves though it sought activators and does not explain the sign; nearly all actives have a fitted effect of over 65% in size
Target sequence (P80244 whole entry, looked up): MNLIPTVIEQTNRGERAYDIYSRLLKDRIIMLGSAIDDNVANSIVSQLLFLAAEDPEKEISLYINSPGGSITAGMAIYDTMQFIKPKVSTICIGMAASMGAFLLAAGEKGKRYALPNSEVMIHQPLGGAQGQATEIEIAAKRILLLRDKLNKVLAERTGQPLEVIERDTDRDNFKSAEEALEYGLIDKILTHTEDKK
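ClpP 10 microg/mL final, pH 8 Tris/KCl buffer with BSA, glycerol, Tween-20; compound pinned in; FRET-FV substrate; RT 20 min; Ex320/Em430; ΔFRET vs ADEP 5.8 microM, DMSO, no enzyme.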
IL1B secr inh: inflammasome signaling inhibition, IL-1 beta readout. 4.7% of 360,000 active. THP-1 LPS/ATP IL-1B secretion, AlphaLISA, 16 h; hits give low values. activity change, % at 57.5 µM; in the data active = activity change below about -50%; inconclusive = mostly about -30% to -49%
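THP-1 cells pretreated 1 hr with compounds (up to 57.5 uM final), then stimulated with LPS (250 ng/mL final) plus ATP (1.25 mM final); secreted IL-1B measured by AlphaLISA after 16 hr, decreased signal indicating inhibition.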
DRD3 agonist: agonists of human D3 dopamine receptor. D3R DiscoveRx beta-arrestin cells, luminescence, 90 min. 0.58% of 410,000 active. max activation, %. P35462; in the data active = max activation above about 30%
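Agonist-mode cell screen: cells plated at 1500/well and incubated overnight at 37 °C, then exposed to library compounds for 90 min at 37 °C. Detection reagent was added for 30–60 min at room temperature, and luminescence was read.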
TDP1 cell CPT: growth inhibition of DT40 Tdp1-/-;hTDP1 cells with camptothecin (screen for TDP1 inhibitors); Potency, µM (top dose mostly 46.2 µM), usual class: inhibitors; 12% of 420,000 active; chicken DT40 Tdp1-/-;hTDP1 cells + 20 nM CPT, ATP luminescence, 48 h; AID 686979; note: nearly all actives have a fitted effect of over 55% in size
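Chicken DT40 Tdp1-/- cells stably complemented with human TDP1 were seeded at 400 cells/well in medium containing 20 nM camptothecin, exposed to pin-transferred compounds, and grown at 37 °C for at least 48 hr. Viability was read as ATP luminescence.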
A number is an active result; [ ] = dose if it differs, or a comment. The list is not random: actives were taken first. Their share in the collection is about 21%. Unless noted, calls come from the whole dose curve; as a rule, active = well fitted inhibition curve with a large enough effect; inconclusive = small, poorly fitted or top-dose-only effect; inactive = flat fitted curve, though single readings scatter.

`Cc1ccc(NC(=O)c2cc(S(=O)(=O)N3CCCC3)cn2C)cc1` gave DRD3 antagonist inactive, TDP1 cell noCPT inactive, ClpP mod inactive, IL1B secr inh inactive, DRD3 agonist inactive and TDP1 cell CPT inactive.
O=S(=O)(Nc1cccc(-c2nnco2)c1)c1ccc(F)cc1F was read as DRD3 antagonist inactive, TDP1 cell noCPT inactive, ClpP mod inactive, IL1B secr inh inactive, DRD3 agonist inactive and TDP1 cell CPT inconclusive.
`CC(=O)Nc1cc(C(F)(F)F)ccc1OCCOc1ccccc1` gave DRD3 antagonist inactive, TDP1 cell noCPT 16.4µM, ClpP mod inactive, IL1B secr inh inactive, DRD3 agonist inactive and TDP1 cell CPT inconclusive.
Screening O=C(c1cnc2sccn2c1=O)N1CCc2ccccc2C1 returned DRD3 antagonist -95.9, TDP1 cell noCPT inactive, ClpP mod inconclusive, IL1B secr inh inactive, DRD3 agonist inactive and TDP1 cell CPT inactive.
N#Cc1ccc(-c2nc3ccc(Cl)cn3c2Cc2cccc(Cl)c2)cc1 was read as DRD3 antagonist inactive, TDP1 cell noCPT 21µM, ClpP mod inactive, IL1B secr inh inactive, DRD3 agonist inactive and TDP1 cell CPT inconclusive.
Screening Cc1c(/C(O)=C2/C(=O)C(=O)N(CCN3CCOCC3)C2c2cccs2)cnn1-c1ccccc1 (centres undefined) returned DRD3 antagonist inactive, TDP1 cell noCPT inactive, ClpP mod 11.2µM, IL1B secr inh inactive, DRD3 agonist inactive and TDP1 cell CPT inactive.
O=[N+]([O-])c1ccc(N2CCN(Cc3ccccc3)CC2)c2c1no[n+]2[O-] was read as DRD3 antagonist -74.0, TDP1 cell noCPT 0.259µM, ClpP mod inactive, IL1B secr inh -86.5, DRD3 agonist inactive and TDP1 cell CPT 0.164µM.
Screening COc1ccc(-c2nc(C)c(CCNC(=O)Cc3ccc(F)cc3)s2)cc1OC returned ClpP mod inactive and DRD3 agonist inactive.
Screening CCOC(=O)c1cc(-c2ccccc2)n(CC(=O)NCc2ccccc2OC)c1C returned TDP1 cell noCPT 16µM, ClpP mod inactive, DRD3 agonist inactive and TDP1 cell CPT 16µM.
`CCNC(=S)NNC(=O)c1cc(-c2cc(C)ccc2C)nc2ccccc12` gave DRD3 antagonist inactive, TDP1 cell noCPT 14.6µM, ClpP mod inactive, IL1B secr inh inactive, DRD3 agonist inactive and TDP1 cell CPT 14.6µM.
`Cc1cccc(NC2=CC(=O)OC(C)C2)c1` (centres undefined) gave DRD3 antagonist inactive, TDP1 cell noCPT inactive, ClpP mod 28µM, IL1B secr inh inactive, DRD3 agonist inactive and TDP1 cell CPT inactive.
`CC(C)=CCn1cnc2c1c(=O)n(C)c(=O)n2C` gave TDP1 cell noCPT inactive[9.04 µM] and TDP1 cell CPT inactive[9.04 µM].
COC1(C)CCC2OC2(C)CCC2C1CC2(C)C (centres undefined) was read as TDP1 cell noCPT inactive and TDP1 cell CPT inactive.
Cc1ccc(Cn2nnc3c(=O)[nH]c(C4CCN(S(=O)(=O)c5ccc(C)cc5)CC4)nc32)cc1 was read as DRD3 antagonist inactive, TDP1 cell noCPT inconclusive, ClpP mod inactive, IL1B secr inh inconclusive, DRD3 agonist inactive and TDP1 cell CPT inactive.
`CCOc1ccc(CN(C)C(=O)c2cc(S(=O)(=O)N3CCCC3)ccc2C)cc1` gave DRD3 antagonist inactive, TDP1 cell noCPT inconclusive, ClpP mod inactive, IL1B secr inh inactive, DRD3 agonist inactive and TDP1 cell CPT inconclusive.
Screening COc1cccc(-c2csc(N3CCN(C(=O)Nc4ccccc4OC)CC3)n2)c1 returned DRD3 antagonist inactive, TDP1 cell noCPT inactive, ClpP mod inactive, IL1B secr inh inactive, DRD3 agonist inactive and TDP1 cell CPT inactive.
`O=[N+]([O-])c1ccccc1NC1CCN(Cc2ccccc2)CC1` gave DRD3 antagonist inconclusive, TDP1 cell noCPT inactive, IL1B secr inh inconclusive, DRD3 agonist inactive and TDP1 cell CPT inactive.
